Assay results taken from PubChem BioAssay (NCATS).
Records with an inconclusive call do not appear. The source made the active and inactive calls. Unless noted, calls follow the shape of the dose curve; as a rule, active = well fitted curve in the direction sought with a large enough effect; inconclusive = small, poorly fitted or top-dose-only effect, or another doubt; inactive = no such curve, though single readings can be large; an effect the other way counts as inactive or inconclusive. Bridge positions count the residues as written; N and C are the ends. Square brackets hold non-standard residues; d marks the D form. Peptide text beside a SMILES is read from it. * marks the point of attachment. Ileψ(thiazoline)Cys = CC[C@H](C)[C@H](N)C1=N[C@H](C(=O)*)CS1; d(aIle) = CC[C@H](C)[C@@H](N)C(=O)O; dOrn = NCCC[C@@H](N)C(=O)O

Tests used:
[1] = target: ATP-dependent 6-phosphofructokinase (Trypanosoma brucei brucei) (UniProt O15648); test: qHTS Assay to Find Inhibitors of T. brucei phosphofructokinase: hit validation (AID 492961);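 also: luminescence reports ADP formed as PFK phosphorylates fructose-6-phosphate with ATP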
Chain of ATP-dependent 6-phosphofructokinase (Trypanosoma brucei brucei) (O15648 whole entry, looked up): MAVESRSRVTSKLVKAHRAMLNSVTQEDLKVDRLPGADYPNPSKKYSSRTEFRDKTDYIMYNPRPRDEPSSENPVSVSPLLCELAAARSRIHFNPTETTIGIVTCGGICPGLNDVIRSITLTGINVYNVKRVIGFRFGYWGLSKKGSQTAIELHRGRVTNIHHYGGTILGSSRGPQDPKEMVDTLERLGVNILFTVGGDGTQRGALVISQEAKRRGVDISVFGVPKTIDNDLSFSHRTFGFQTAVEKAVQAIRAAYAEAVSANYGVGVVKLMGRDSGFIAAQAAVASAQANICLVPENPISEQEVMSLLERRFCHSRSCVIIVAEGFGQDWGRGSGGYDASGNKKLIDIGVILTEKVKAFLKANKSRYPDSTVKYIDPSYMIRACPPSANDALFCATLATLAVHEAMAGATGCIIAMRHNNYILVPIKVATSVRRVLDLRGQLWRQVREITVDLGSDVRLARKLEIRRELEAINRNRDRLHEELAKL
In short: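 Compounds titrated; %activity normalized to 0x and 1x enzyme controls, curve-fitted. Readout: ADP-Glo luminescence after 45 min room-temperature reaction of 1.25 nM PFK, 0.1 mM ATP, 0.5 mM F6P, pH 8.0.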

[2] = target: Luciferin 4-monooxygenase (Photinus pyralis) (UniProt P08659); test: Biochemical firefly luciferase enzyme assay for NPC (AID 624030);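 also: purified P. pyralis luciferase at 10 nM with luciferin and ATP substrate; nearly all actives have a fitted effect of over 70% in size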
Chain of Luciferin 4-monooxygenase (Photinus pyralis) (P08659 whole entry, looked up): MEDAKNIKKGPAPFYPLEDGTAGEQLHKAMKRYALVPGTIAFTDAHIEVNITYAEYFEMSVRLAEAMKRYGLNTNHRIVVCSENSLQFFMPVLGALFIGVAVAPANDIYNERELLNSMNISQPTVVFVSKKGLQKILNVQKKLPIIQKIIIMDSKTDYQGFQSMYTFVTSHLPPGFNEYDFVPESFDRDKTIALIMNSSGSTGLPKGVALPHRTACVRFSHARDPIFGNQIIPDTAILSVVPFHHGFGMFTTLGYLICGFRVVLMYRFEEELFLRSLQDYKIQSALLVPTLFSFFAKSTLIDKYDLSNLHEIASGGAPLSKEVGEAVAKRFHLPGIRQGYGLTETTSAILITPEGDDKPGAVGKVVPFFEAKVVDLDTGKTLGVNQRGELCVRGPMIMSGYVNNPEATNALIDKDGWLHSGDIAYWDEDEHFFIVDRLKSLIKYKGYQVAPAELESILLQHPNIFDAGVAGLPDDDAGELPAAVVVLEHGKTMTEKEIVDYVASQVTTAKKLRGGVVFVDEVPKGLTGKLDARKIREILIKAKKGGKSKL
In short: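 Purified P. pyralis luciferase at 10 nM in 50 mM Tris Acetate (final), luminescence read within 5 minutes of enzyme addition to compounds. Activity normalised to PTC124 versus DMSO; concentration-response curves classed by r2, magnitude and activity.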

[3] = S16 Schwann cell PMP22 intronic element firefly luciferase assay (AID 624032); also: nearly all actives have a fitted effect of over 30% in size; also: potency is read from the fitted curve at half-maximal effect
In short: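 Rat S16 Schwann cells stably carrying firefly luciferase driven by a PMP22 intronic element, in 10% FBS, treated 24 h at 37 C. ONE-Glo luminescence normalized to PTC124 control and DMSO (0%); curves classed by r2, magnitude and activity.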

[4] = S16 Schwann cell PMP22 intronic element beta-lactamase assay (AID 624044; calls by dose curve; also: nearly all actives have a fitted effect of over 15% in size)
In short: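 Beta-lactamase reporter under a PMP22 intronic regulatory element in stable S16 rat Schwann cells; 24 h compound exposure. 460 nm blue signal normalized between DMSO (0%) and potassium clavulanate, with 535 nm FRET tracking viability; curves classed by r2 and response.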

7G8 = test: qHTS profiling for inhibitors of Plasmodium falciparum proliferation (AID 504749); also: nearly all actives have a fitted effect of over 60% in size; settings: P. falciparum in erythrocytes, SYBR Green DNA, 72 h; series mostly up to 12.8 µM
In short: (§1)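 SYBR Green fluorescence (ex 485 nm, em 535 nm) reports parasite DNA after 72 h compound exposure of infected red cells at 0.3% parasitemia, 2.5% hematocrit; signal normalized to 0.29 uM artemisinin and vehicle wells.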

AA1029 = test: as above; settings: P. falciparum in erythrocytes, SYBR Green DNA, 72 h; series mostly up to 12.8 µM
In short: as §1

CP194 = test: as above; settings: P. falciparum in erythrocytes, SYBR Green DNA, 72 h; series mostly up to 12.8 µM
In short: as §1

CP203 = test: as above; settings: P. falciparum in erythrocytes, SYBR Green DNA, 72 h; series mostly up to 12.8 µM
In short: as §1

CP215 = test: as above; settings: P. falciparum in erythrocytes, SYBR Green DNA, 72 h; series mostly up to 12.8 µM
In short: as §1

CP265 = test: as above; settings: P. falciparum in erythrocytes, SYBR Green DNA, 72 h; series mostly up to 12.8 µM
In short: as §1

DFO2036 = test: as above; settings: P. falciparum in erythrocytes, SYBR Green DNA, 72 h; series mostly up to 12.8 µM
In short: as §1

DIV14 = test: as above; settings: P. falciparum in erythrocytes, SYBR Green DNA, 72 h; series mostly up to 12.8 µM
In short: as §1

[5] = target: Cytochrome P450 3A4 (Homo sapiens) (UniProt P08684); test: qHTS Assay for Activators of Cytochrome P450 3A4 (AID 885); also: nearly all actives have a fitted effect of over 65% in size; also: potency is read from the fitted curve at half-maximal effect
Chain of Cytochrome P450 3A4 (Homo sapiens) (P08684 whole entry, looked up): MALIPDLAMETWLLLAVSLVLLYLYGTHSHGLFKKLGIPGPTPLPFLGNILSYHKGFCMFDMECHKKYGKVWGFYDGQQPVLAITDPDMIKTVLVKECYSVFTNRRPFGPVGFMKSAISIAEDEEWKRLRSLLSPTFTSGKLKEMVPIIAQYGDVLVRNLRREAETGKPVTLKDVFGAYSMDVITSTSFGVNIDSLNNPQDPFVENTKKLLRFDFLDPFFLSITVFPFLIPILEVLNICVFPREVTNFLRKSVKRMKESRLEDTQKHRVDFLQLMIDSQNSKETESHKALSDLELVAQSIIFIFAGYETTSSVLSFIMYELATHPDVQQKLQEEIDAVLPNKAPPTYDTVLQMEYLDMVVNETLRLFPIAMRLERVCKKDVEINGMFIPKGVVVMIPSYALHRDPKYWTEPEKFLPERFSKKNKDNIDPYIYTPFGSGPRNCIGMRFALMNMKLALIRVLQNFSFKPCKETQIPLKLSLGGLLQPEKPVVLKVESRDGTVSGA
In short: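 Activators are scored by enhanced luminescence from CYP3A4 conversion of luciferin-PPXE (25uM, equal to KM) to luciferin, after 60 min at RT with an NADPH-regenerating system.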

[6] = target: Cytochrome P450 2D6 (Homo sapiens) (UniProt P10635); test: qHTS Assay for Inhibitors and Substrates of Cytochrome P450 2D6 (AID 891); also: potency is read from the fitted curve at half-maximal effect; nearly all actives have a fitted effect of over 60% in size
Chain of Cytochrome P450 2D6 (Homo sapiens) (P10635 whole entry, looked up): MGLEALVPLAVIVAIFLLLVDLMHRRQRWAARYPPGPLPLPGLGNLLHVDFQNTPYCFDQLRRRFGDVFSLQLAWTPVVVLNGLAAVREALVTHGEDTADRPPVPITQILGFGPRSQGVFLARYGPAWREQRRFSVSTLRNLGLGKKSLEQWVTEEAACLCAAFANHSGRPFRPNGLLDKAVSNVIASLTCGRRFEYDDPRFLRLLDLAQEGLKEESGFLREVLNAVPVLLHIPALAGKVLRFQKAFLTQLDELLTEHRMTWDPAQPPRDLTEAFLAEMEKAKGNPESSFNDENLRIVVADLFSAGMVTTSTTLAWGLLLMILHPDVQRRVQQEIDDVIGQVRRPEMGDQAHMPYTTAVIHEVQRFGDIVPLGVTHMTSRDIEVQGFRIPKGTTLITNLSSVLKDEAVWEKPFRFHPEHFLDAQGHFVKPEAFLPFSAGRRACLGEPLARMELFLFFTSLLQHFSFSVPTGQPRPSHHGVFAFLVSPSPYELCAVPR
In short: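 Luminescent read-out of luciferin formed by 5 nM human CYP2D6 demethylating 30 uM Luciferin-ME EGE (Km level) over 60 min at room temperature after NADPH regeneration addition. Data normalized to full inhibition by 1.43 uM quinidine.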

[7] = Confirmation and Secondary Assay for Modulators of Hemoglobin Beta Chain Splicing at IVS2 654 locus (AID 910);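 also: HeLa cells stably carrying EGFP split by mutant beta-globin IVS2-654 intron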
In short: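 HeLa cells stably expressing EGFP interrupted by β-globin IVS2-654 intron, seeded overnight in Opti-MEM/2% FCS, then treated 2 days at 37 °C. Restored splicing read as total peak GFP intensity per well by laser scanning cytometry (488 nm excitation, 500–520 nm emission); 500 nM antisense PNA as control.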

[8] = Confirmation and Secondary Assay for Modulators of Hemoglobin Beta Chain Splicing at IVS2 705 locus (AID 930);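 also: HeLa cells stably expressing the EGFP-705 splicing reporter; GFP fluorescence per well restored by corrected splicing of the IVS2-705 intron in EGFP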
In short: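 Assay measures total GFP intensity per well in HeLa EGFP-705 cells after 2 days with compound; mis-splicing normally truncates EGFP, so fluorescence indicates corrected splicing.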

CP335 = test: qHTS profiling for inhibitors of Plasmodium falciparum proliferation (AID 504749); also: nearly all actives have a fitted effect of over 60% in size; settings: P. falciparum in erythrocytes, SYBR Green DNA, 72 h; series mostly up to 12.8 µM
In short: as §1

GB4 = test: as above; settings: P. falciparum in erythrocytes, SYBR Green DNA, 72 h; series mostly up to 12.8 µM
In short: as §1

[9] = target: Cytochrome P450 3A4 (Homo sapiens) (UniProt P08684); test: qHTS Assay for Inhibitors and Substrates of Cytochrome P450 3A4 (AID 884); also: nearly all actives have a fitted effect of over 50% in size; also: potency is read from the fitted curve at half-maximal effect
In short: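 Luminescent readout of luciferin produced by CYP3A4 (20 nM) dealkylation of Luciferin-PPXE, 25 uM (its KM). NADPH-driven reaction ran 60 min at RT after 10 min compound preincubation; data scaled to 57 uM ketoconazole as 100% inhibition.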

Measured: Potency

CO[C@@H]1C[C@H](O[C@H]2[C@@H](C)[C@H](O[C@@H]3O[C@@H](C)C[C@@H](N(C)C)[C@@H]3OC(C)=O)[C@H](C)C[C@]3(CO3)C(=O)[C@H](C)[C@H](OC(C)=O)[C@H](C)[C@H](C)OC(=O)[C@@H]2C)O[C@H](C)[C@@H]1OC(C)=O
not listed: [5] | [6] | [7] | [8] | CP335 | GB4 | [9]
inactive: all other assays above

Cn1c(-c2ccc3c(c2)OCO3)cc(=O)c2ccccc21
inactive: [5]
active: [6] 1.58 µM

COc1cc(C2Oc3cc(C4Oc5cc(O)cc(O)c5C(=O)C4O)ccc3OC2CO)ccc1O (stereo not drawn)
inactive: [5] | [7] | [8]

CC[C@H](C)[C@H](N)C1=N[C@H](C(=O)N[C@@H](CC(C)C)C(=O)N[C@@H](CCC(=O)O)C(=O)N[C@@H](C(=O)N[C@H]2CCCCNC(=O)[C@@H](CC(N)=O)NC(=O)[C@@H](CC(=O)O)NC(=O)[C@@H](Cc3cnc[nH]3)NC(=O)[C@@H](Cc3ccccc3)NC(=O)[C@@H]([C@@H](C)CC)NC(=O)[C@@H](CCCN)NC2=O)[C@@H](C)CC)CS1 ({Ileψ(thiazoline)Cys}-LE[d(aIle)]K[dOrn][d(aIle)][dF][dH][dD][dN]; lactam 4-C)
not listed: [1] | [4] | [5] | [6] | [7] | [8] | [9]
inactive: all other assays above

CCN[C@@H]1C[C@H](N)[C@H](O[C@H]2OC(CN)=CC[C@H]2N)[C@@H](O)[C@H]1O[C@H]1OC[C@@](C)(O)[C@@H](NC)[C@@H]1O
not listed: [5] | [6] | [7] | [8] | [9]
inactive: all other assays above

COC(=O)[C@@H]1[C@@H]2C[C@H]3c4[nH]c5cc(OC)ccc5c4CCN3C[C@@H]2C[C@H](OC(=O)c2cc(OC)c(OC)c(OC)c2)[C@H]1OC
inactive: [5]

Fc1ccc(Nc2nc(-c3cccnc3)nc3ccccc23)cc1
inactive: [7] | [8]

C[C@H](O)Cn1cnc2c1c(=O)n(C)c(=O)n2C
not listed: [1] | DFO2036 | [5] | [6] | [7] | [8] | [9]
inactive: all other assays above

COc1c(O[C@H]2O[C@@H](CO)[C@@H](O)[C@@H](O)[C@@H]2O)cc2c(c1OC)-c1ccc(SC)c(=O)cc1[C@H](NC(C)=O)CC2
not listed: DFO2036 | [5] | [6] | [7] | [8] | [9]
inactive: all other assays above

CC(=O)OCC(=O)[C@@]1(OC(C)=O)[C@H](C)C[C@H]2[C@@H]3C[C@H](F)C4=CC(=O)C=C[C@@]4(C)[C@]3(F)[C@H](O)C[C@@]21C
inactive: [9]
active: [5] 6.31 µM

C[C@@H]1C[C@H]2[C@@H]3C[C@H](F)C4=CC(=O)C=C[C@@]4(C)[C@]3(F)[C@H](O)C[C@]2(C)[C@@]1(O)C(=O)CO
not listed: [2] | [5] | [6] | [7] | [8] | [9]
inactive: all other assays above

C#C[C@@]1(OC(C)=O)CC[C@@H]2[C@@H]3CCC4=C[C@@H](OC(C)=O)CC[C@H]4[C@H]3CC[C@]21C
inactive: [9]
active: [5] 5.01 µM

CS(=O)(=O)Nc1cccc(-c2nc(Nc3ccc(F)cc3)c3ccccc3n2)c1
active: [9] 6.31 µM
inactive: [5] | [7] | [8]

COc1ccccc1OC[C@H](O)CO
not listed: [5] | [6] | [7] | [8] | [9]
inactive: all other assays above

NS(=O)(=O)c1cc2c(cc1Cl)N[C@@H](C(Cl)Cl)NS2(=O)=O
not listed: [4] | DFO2036 | [5] | [6] | [7] | [8] | [9]
inactive: all other assays above

C[C@H](N[C@@H](C)COc1ccccc1)[C@H](O)c1ccc(O)cc1
active: [6] 0.316 µM | [3] 1.55 µM
not listed: CP203 | DIV14 | [5] | [7] | [8] | GB4 | [9]
inactive: all other assays above

CO[C@]1(NC(=O)[C@H](C(=O)O)c2ccc(O)cc2)C(=O)N2C(C(=O)O)=C(CSc3nnnn3C)CO[C@H]21
not listed: [4] | [5] | [6] | [7] | [8] | [9]
inactive: all other assays above
